Inconclusive results are not listed. Activity calls are given as the source filed them. Unless noted, calls follow the shape of the dose curve; as a rule, active = well fitted curve in the direction sought with a large enough effect in the repeat runs; inconclusive = weak or mixed curves; inactive = no such curve, though single readings can be large; an effect the other way counts as inactive or inconclusive.

Assay [1] is described as follows: qHTS assay to test for compound auto fluorescence at 535 nm (green) in HEK293 cells (AID 720680). (In general: qHTS replaces the single test concentration by a dilution series.)
Assay [2] in a line: qHTS assay to test for compound auto fluorescence at 460 nm (blue) in HEK293 cell free culture (AID 720681). In short, it runs like this: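 Compounds were added to cell-free DMEM with 10% FBS and fluorescence read directly. The blue channel used 405 nm excitation and 460 nm emission, with triamterene as the reference fluorophore.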
Assay [3] can be described thus: qHTS assay to test for compound auto fluorescence at 535 nm (green) in HEK293 cell free culture (AID 720682). Put shortly:
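Steps: dispense DMEM/10% FBS into empty wells; pin in compound or DMSO; measure fluorescence at 485/535 nm. Values are fluorescein equivalents.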

Assay [4] is described as follows: qHTS assay to test for compound auto fluorescence at 590 nm (red) in HEK293 cell free culture (AID 720683). In short, it runs like this:
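Cell-free wells of DMEM with 10% FBS received compound, and intrinsic fluorescence was read at excitation/emission 540/590 nm. Values expressed as equivalence to Rose Bengal sodium.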

Assay [5] in a line: qHTS assay to test for compound auto fluorescence at 590 nm (red) in HepG2 cell free culture (AID 720684). Put shortly: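 Rose Bengal sodium served as the reference for red signal. Test compounds were dispensed into serum-containing MEM (10% FBS) without cells, and plates were read at 540/590 nm.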
The nature of assay [6]: qHTS assay to test for compound auto fluorescence at 460 nm (blue) in HepG2 cell free culture (AID 720685). Put shortly: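 Cell-free plates of MEM plus 10% FBS received 23 nL compound or DMSO vehicle; blue-channel (405/460 nm) intensity scored against triamterene as reference fluorophore.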
The nature of assay [7]: qHTS assay to test for compound auto fluorescence at 460 nm (blue) in HepG2 cells (AID 720687). In short, it runs like this: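 HepG2 cells in MEM with 10% FBS, attached overnight at 37 C, were exposed to compound or DMSO for 1 hr at 37 C, 5% CO2. Blue fluorescence was read at 405/460 nm, with triamterene as reference fluorophore.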
Assay [8] concerns the target Glucocorticoid receptor (Homo sapiens) (UniProt P04150). The experiment in a line: qHTS assay to identify small molecule agonists of the glucocorticoid receptor (GR) signaling pathway (AID 720691; active = well fitted activation curve with a large enough effect in the signal ratio in the repeat runs, not every such curve was filed as active; the % refers to the signal ratio). The settings on record: GR-bla HeLa, beta-lactamase reporter ratio, 18 h; activation: at 62.4 µM (top of the series). In short, it runs like this: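 Measures GR pathway activation through a GRE-beta-lactamase reporter stably integrated in HeLa cells, with 18 h compound treatment at 37 C and fluorescence detection using a FRET substrate.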

Assay [9] shares this target. Description: qHTS assay to identify small molecule antagonists of the glucocorticoid receptor (GR) signaling pathway (AID 720692; active = well fitted inhibition curve with a large enough effect in the signal ratio in the repeat runs, not every such curve was filed as active; the % refers to the signal ratio). Put shortly:
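Tox21 10K library screened in concentration-response for blockade of dexamethasone (5 nM final)-induced GRE-bla reporter activity in HeLa cells; 18 h treatment, fluorescence read.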

Assay [10] is described as follows: qHTS assay to identify small molecule antagonists of the glucocorticoid receptor (GR) signaling pathway - cell viability counter screen (AID 720693). Also: nearly all actives have a fitted effect of over 55% in size.
A short description of assay [11]: qHTS assay for identifying genotoxic compounds that show differential cytotoxicity against isogenic chicken DT40 cell lines with known DNA damage response pathways - wild type cell line (AID 743012). Also: nearly all actives have a fitted effect of over 60% in size. Also: potency is read from the fitted curve at half-maximal effect. Put shortly: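 Endpoint: CellTiter-Glo luminescence, 30 min RT. Cells: wild type DT40, 300/well. Exposure: compounds in DMSO, 40 h, 37 C/5% CO2, after ~0.5 h pre-incubation.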

Assay [12] is described as follows: qHTS assay for identifying genotoxic compounds that show differential cytotoxicity against isogenic chicken DT40 cell lines with known DNA damage response pathways - Rev3 mutant cell line (AID 743014). Also: nearly all actives have a fitted effect of over 55% in size. Also: potency is read from the fitted curve at half-maximal effect.
Assay [13] is described as follows: qHTS assay for identifying genotoxic compounds that show differential cytotoxicity against isogenic chicken DT40 cell lines with known DNA damage response pathways - Rad54/Ku70 mutant cell line (AID 743015). Also: nearly all actives have a fitted effect of over 60% in size. Also: potency is read from the fitted curve at half-maximal effect.
Assay [14] in a line: qHTS assay to identify small molecule antagonists of the androgen receptor (AR) signaling pathway - cell viability counter screen (AID 743033; also: nearly all actives have a fitted effect of over 45% in size).
A short description of assay [15]: qHTS assay to identify small molecule antagonists of the androgen receptor (AR) signaling pathway using the MDA cell line - cell viability counter screen (AID 743041; also: nearly all actives have a fitted effect of over 45% in size). In short, it runs like this: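 Cytotoxicity counter screen: MDA-kb2 AR-luc cells, compound + R1881, 16 h, 37C, 0% CO2; CellTiter-Fluor added at 15.5 h, fluorescence read after 30 min.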
A short description of assay [16]: qHTS assay to test for compound auto fluorescence at 535 nm (green) in HepG2 cell free culture (AID 720686).
In assay [17] the target is Androgen receptor (Homo sapiens) (UniProt P10275). The experiment in a line: qHTS assay to identify small molecule antagonists of the androgen receptor (AR) signaling pathway (AID 743035; active = well fitted inhibition curve with a large enough effect in the signal ratio in the repeat runs, not every such curve was filed as active; the % refers to the signal ratio; also: potency is read from the fitted curve at half-maximal effect). In short, it runs like this: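 R1881 agonist challenge of a HEK293 UAS-beta-lactamase AR reporter line in the presence of compound (16 h, 37C); signal taken as FRET fluorescence after 2 h with LiveBLAzer B/G substrate at room temperature.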
Chain of Androgen receptor (Homo sapiens) (P10275 whole entry, looked up): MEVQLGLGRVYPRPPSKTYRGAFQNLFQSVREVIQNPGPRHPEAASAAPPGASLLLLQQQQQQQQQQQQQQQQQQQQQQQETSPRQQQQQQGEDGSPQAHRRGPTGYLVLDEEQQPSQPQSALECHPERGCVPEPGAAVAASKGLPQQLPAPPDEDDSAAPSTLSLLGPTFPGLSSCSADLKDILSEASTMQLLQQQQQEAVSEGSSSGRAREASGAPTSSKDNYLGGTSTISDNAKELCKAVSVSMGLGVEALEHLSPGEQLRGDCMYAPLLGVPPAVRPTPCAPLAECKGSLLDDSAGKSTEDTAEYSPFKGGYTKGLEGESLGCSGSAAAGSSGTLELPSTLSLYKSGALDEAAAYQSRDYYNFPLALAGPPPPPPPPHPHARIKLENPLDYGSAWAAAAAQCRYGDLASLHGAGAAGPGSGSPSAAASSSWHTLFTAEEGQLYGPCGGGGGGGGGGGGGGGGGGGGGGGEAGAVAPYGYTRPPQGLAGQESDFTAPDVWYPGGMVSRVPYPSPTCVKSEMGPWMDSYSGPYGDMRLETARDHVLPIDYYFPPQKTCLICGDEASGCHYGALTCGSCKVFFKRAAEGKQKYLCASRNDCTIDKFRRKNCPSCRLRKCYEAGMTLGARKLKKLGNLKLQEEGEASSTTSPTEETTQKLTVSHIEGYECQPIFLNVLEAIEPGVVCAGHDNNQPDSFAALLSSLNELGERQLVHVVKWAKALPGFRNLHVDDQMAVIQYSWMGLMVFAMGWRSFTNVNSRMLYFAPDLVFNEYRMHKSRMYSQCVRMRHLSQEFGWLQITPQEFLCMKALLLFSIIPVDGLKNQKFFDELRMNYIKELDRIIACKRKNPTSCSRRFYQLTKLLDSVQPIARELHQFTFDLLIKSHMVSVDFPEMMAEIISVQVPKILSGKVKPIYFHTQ

The target is the same in assay [18]. The experiment in a line: qHTS assay to identify small molecule agonists of the androgen receptor (AR) signaling pathway (AID 743036; active = well fitted activation curve with a large enough effect in the signal ratio in the repeat runs, with a control signal flat, not every such curve was filed as active; the % refers to the signal ratio; also: potency is read from the fitted curve at half-maximal effect). Put shortly:
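Reporter line: GeneBLAzer AR-UAS-bla-GripTite (HEK293). Steps: plate cells, 4 h rest, add compounds, 16 h at 37C, add LiveBLAzer B/G substrate, 2 h at RT, read fluorescence.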

The target is the same in assay [19]. Description: qHTS assay to identify small molecule agonists of the androgen receptor (AR) signaling pathway using the MDA cell line (AID 743040; also: nearly all actives have a fitted effect of over 20% in size; also: potency is read from the fitted curve at half-maximal effect). Put shortly:
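Luciferase read-out, ONE-Glo, 30 min RT. Cells: MDA-kb2 AR-luc, MMTV promoter with AR and GR response elements. Compound exposure 16 h, 37C, 0% CO2, after 5 h pre-incubation. qHTS agonist mode.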

The target is the same in assay [20]. Description: qHTS assay to identify small molecule antagonists of the androgen receptor (AR) signaling pathway using the MDA cell line (AID 743042; also: nearly all actives have a fitted effect of over 55% in size). In short, it runs like this:
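MDA-kb2 breast carcinoma cells carrying MMTV-luciferase (AR/GR responsive) were co-treated with compounds and the agonist R1881 for 16 h at 37C. Inhibition read as ONE-Glo luminescence; CellTiter-Fluor fluorescence measured in parallel for cytotoxicity.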

Chain of Glucocorticoid receptor (Homo sapiens) (P04150 whole entry, looked up): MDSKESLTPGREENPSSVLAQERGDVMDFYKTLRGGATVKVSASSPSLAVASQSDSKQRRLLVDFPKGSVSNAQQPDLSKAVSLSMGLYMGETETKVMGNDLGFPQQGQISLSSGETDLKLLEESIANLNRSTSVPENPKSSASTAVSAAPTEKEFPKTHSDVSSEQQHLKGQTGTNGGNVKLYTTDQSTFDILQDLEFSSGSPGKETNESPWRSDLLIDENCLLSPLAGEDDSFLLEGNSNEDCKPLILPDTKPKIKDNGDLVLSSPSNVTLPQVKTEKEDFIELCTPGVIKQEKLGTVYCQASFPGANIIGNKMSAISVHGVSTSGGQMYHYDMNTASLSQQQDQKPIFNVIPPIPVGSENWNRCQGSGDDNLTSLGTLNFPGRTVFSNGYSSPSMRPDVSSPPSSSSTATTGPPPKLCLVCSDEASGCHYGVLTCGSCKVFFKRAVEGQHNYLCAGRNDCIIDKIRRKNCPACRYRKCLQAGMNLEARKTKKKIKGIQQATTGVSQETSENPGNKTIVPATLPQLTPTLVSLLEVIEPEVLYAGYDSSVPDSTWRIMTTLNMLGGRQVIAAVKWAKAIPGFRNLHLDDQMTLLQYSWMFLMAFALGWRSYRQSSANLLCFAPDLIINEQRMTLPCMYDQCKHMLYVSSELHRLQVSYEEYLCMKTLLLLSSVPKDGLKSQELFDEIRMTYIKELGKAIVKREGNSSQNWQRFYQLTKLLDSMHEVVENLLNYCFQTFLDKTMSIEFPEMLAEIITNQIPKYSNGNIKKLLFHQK

Regarding `CCCCCC(O)/C=C/C=O` (stereo not drawn), the Potency entry in assay [1], in [2], in assay [3], in assay [4], in [5] and in assay [8] was “inactive” throughout. The Potency entry in assay [9], in assay [10], in [11], in [12], in assay [13] and in assay [14] was “inactive” throughout. In assay [15], the Potency result is “inactive”. The outcome in assay [6] and in assay [7] was inactive.

Consider `O=C[C@H](O)[C@@H](O)[C@H](O[C@H]1O[C@H](CO)[C@@H](O[C@H]2O[C@H](CO)[C@@H](O)[C@H](O)[C@H]2O)[C@H](O)[C@H]1O)[C@H](O)CO`, for which the Potency result in assay [1], in assay [2], in assay [3], in assay [4], in [5] and in assay [16] was “inactive” in each case. Also, the Potency entry in assay [8], in assay [10], in assay [11], in assay [13], in assay [14] and in [17] was “inactive” throughout. Further, the Potency result in assay [15] and in [20] was “inactive” throughout. For the same molecule, in assay [6], the result was inactive. Further, the Potency in assay [18] is 7560 nM (active); in assay [19], 1680 nM (active).

For the molecule `OC[C@H]1O[C@@H](O[C@H]2[C@H](O)[C@@H](O)[C@H](O)O[C@@H]2CO)[C@H](O)[C@@H](O)[C@@H]1O`, the Potency result in [1], in assay [2], in [3], in assay [4], in assay [5] and in [8] was “inactive” in each case. In addition, the Potency entry in assay [9], in assay [10], in [11], in assay [13], in assay [14] and in assay [17] was “inactive” each time. The Potency result in assay [19], in assay [15] and in assay [20] was “inactive” throughout. Besides, the outcome in assay [6] and in [7] was inactive.

As to `CS(=O)(=O)Nc1cc2occ(NC=O)c(=O)c2cc1Oc1ccccc1`, the Potency result in [1], in assay [2], in assay [3], in [4], in assay [5] and in assay [10] was “inactive” throughout. Also, the Potency result in assay [11], in assay [12], in assay [13], in [14], in [19] and in [15] was “inactive” each time. Further, in [20], the Potency result was “inactive”. The call in [6] and in [7] was inactive.

Turning to `C=C[C@]1(C)C[C@@H](OC(=O)CSC(C)(C)CNC(=O)[C@H](N)C(C)C)[C@]2(C)[C@H](C)CC[C@]3(CCC(=O)[C@H]32)[C@@H](C)[C@@H]1O`, the Potency entry in [1], in assay [2], in [3], in assay [4], in assay [5] and in [8] was “inactive” each time. The Potency entry in assay [9], in assay [10] and in assay [19] was “inactive” throughout. In addition, the call in assay [6] and in assay [7] was inactive. In addition, the Potency in assay [11] is 188 nM (active); in assay [12], 335 nM (active); in [13] it was 376 nM (active); in assay [17], 23900 nM (active).

On to `CCN(CC)c1ccc(N=Nc2ccc(S(=O)(=O)N(C)C)cc2)c(S(=O)(=O)NCC[n+]2ccccc2)c1`, for which the Potency result in assay [1], in assay [2], in assay [3], in assay [4], in assay [5] and in assay [8] was “inactive” throughout. Further, the Potency result in [9], in assay [10], in assay [12], in assay [14], in assay [17] and in assay [18] was “inactive” each time. For the same molecule, the Potency result in [19], in [15] and in [20] was “inactive” in each case. The call in [6] and in assay [7] was inactive.

On to `OCC(O)CO`, for which the Potency result in assay [1], in assay [2], in assay [3], in assay [4] and in assay [5] was “inactive” in each case. The result in [6] and in [7] was inactive.

The values above are taken from PubChem BioAssay (Tox21).
